Broadly, the inhibition is the change of the read-out against control, counted positive when it falls.

The source of these data is PubChem BioAssay AID588850 (Sanford-Burnham Center for Chemical Genomics, 2011).

About 3,100 (0.86%) of roughly 360,000 compounds were called active.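 The calls were made as follows: active = at least 50% inhibition at 5 µM, scaled per plate between neutral and stimulator controls; inactive = the rest.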 This excerpt belongs to a sample that is enriched for actives.

The assay is described as follows: NF-kB reporter blockers in CF airway cells – cell-based, GFP fluorescence, uHTS, primary screen (AID 588850).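 Also: PAF is a Pseudomonas aeruginosa culture filtrate used as stimulus; plate controls were PAF-stimulated DMSO wells for no effect and unstimulated DMSO wells for full effect.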 The settings on record: KKLEB NF-kB-GFP reporter, PAF-induced, GFP fluorescence overnight; at 5 µM; active compounds read high.
Regarding `CCC(C)(O)C(=O)OC1C(=O)OC2CC3C(C)=CC(=O)C(O)C3(C)C3C4(O)OCC23C1C(C)C4O` (stereo not given), the inhibition was 91.3% (active).

For `CC(=O)OC1C2(CC3N4C(=O)C5(CO)SSC4(CC31O)C(=O)N5C)OC(C)C(C)(C)C2=O` (stereo not given), the inhibition was 88.5% (active).

In the case of `CC(C)(C)c1ccc(OC(=O)N2CCCCC2)cc1`, the inhibition is 16% (inactive).

Take `CCOP(=S)(OCC)SCOC(=O)NCC(=O)OC`: the inhibition was -6.4% (inactive).

For `CN(C)CC1Oc2ccccc2OC1(O)c1ccccc1` (stereo not given), the inhibition is 75.7% (active).

On to `CC(C)Oc1cccc(C(=O)C2CCCN(C3CCOCC3)C2)c1` (stereo not given), for which the inhibition is -10.1% (inactive).

On to `O=C1NC(=O)N(CCc2ccc(F)cc2)C(=O)/C1=C/C=C/c1ccccc1`, for which the inhibition is 101% (active).

For the molecule `CC=C(C)C(=O)OC1CCN2CC=C(COC(=O)C(O)(C(C)OC)C(C)(C)O)C12` (stereo not given), the inhibition is 1.6% (inactive).

`N=c1ccccn1Cc1ccccc1`: the inhibition was 14.3% (inactive).

As for `O=c1c2ccccc2[nH]c(=S)n1-c1cccc(Cl)c1`, the inhibition is -27.2% (inactive).

In the case of `COc1c(O)ccc2c1-c1c3c(cc4c1C(C2)N(C)CC4)OCO3` (stereo not given), the inhibition is -18.7% (inactive).

Take `Cc1cccc(NC(=O)OC2CN3CCC2CC3)c1` (stereo not given): the inhibition is 9% (inactive).

In the case of `O=C(CCC(=O)N1C[C@H]2C[C@@H](C1)c1cccc(=O)n1C2)NCc1ccccc1C(F)(F)F`, the inhibition was -6.7% (inactive).

For the molecule `COC(=O)COc1cc(C)cc2oc(=O)c3c(c12)CCCC3`, the inhibition is 5.1% (inactive).

For `CSCCC(c1nnnn1C(C)(C)C)N1CCC(n2c(=O)[nH]c3ccccc32)CC1` (stereo not given), the inhibition is -10.2% (inactive).

`CCOP(=O)(OCC)C(NC(=O)NC)C(N)=O` (stereo not given): the inhibition is -12.3% (inactive).

As to `COC(=O)C1=C(c2ccccc2)C[C@@H]2CC[C@H]1N2C(=O)N1CCCCC1`, the inhibition was -2.3% (inactive).

As for `CC1=C2C(=O)C3C(CC=C4CC(OC5OC(O)C(O)C(O)C5CO)CCC43C)C2CCC12OC1CC(C)CNC1C2C` (stereo not given), the inhibition is 7.6% (inactive).

For the molecule `CC12CCC(O)CC1CCC1C2CCC2(C)C(C(=O)CC(O)C(F)(F)F)CCC12` (stereo not given), the inhibition is 9.6% (inactive).

In the case of `Cc1cc(C)c2c(c1)NP(=S)(c1ccccc1)N2` (stereo not given), the inhibition is 24.3% (inactive).

As for `CN(C)C(=O)Oc1ccc(NC(=O)N2CCOCC2)cc1`, the inhibition is -9.2% (inactive).

`C=CCN1C(=O)C2(C(C(=O)OCC)=C(N)Oc3c2c(=O)oc2ccccc32)c2ccccc21` (stereo not given): the inhibition was -5.7% (inactive).

Regarding `CCCCCCCCCCCCn1ccc(=N)cc1`, the inhibition was 61.8% (active).

With `COc1ccc(-n2nnnc2C(c2cccc3ccccc23)N2CCC(n3c(=O)[nH]c4ccccc43)CC2)cc1` (stereo not given), the inhibition was 53.2% (active).

In the case of `COC(=O)C1=C(c2cccc(OCc3ccccc3)c2)C[C@@H]2CC[C@H]1N2C(=O)NCc1ccc(Br)cc1`, the inhibition is 6.2% (inactive).

Turning to `c1cncc(CNC2=NCCC2)c1`, the inhibition was 13.7% (inactive).

Take `O=C1NCN(c2ccccc2)C12CCN(C(c1cccs1)c1nnnn1C1CCCCC1)CC2` (stereo not given): the inhibition is -6.5% (inactive).

For the molecule `O=c1[nH]c2ccccc2n1C1CCN(C(c2ccnc3ccccc23)c2nnnn2Cc2ccccc2)CC1` (stereo not given), the inhibition was 39.9% (inactive).

As to `CN(C)CC1CCCCC1=O` (stereo not given), the inhibition was 6% (inactive).

As to `COC1C(O)C(C)OC(OC2CCC3(C=O)C(CCC4C3CCC3(C)C(C5=CC(=O)OC5)CCC43O)C2)C1O` (stereo not given), the inhibition was 91.1% (active).

For `CC(CC(C#N)(c1ccccc1)c1ccccc1)N1CCCCC1` (stereo not given), the inhibition is 7.8% (inactive).

On to `O=C1NC(=O)C(Cc2ccccc2)C(=O)N1`, for which the inhibition is -11% (inactive).

On to `C[C@]12CC[C@H](O)C[C@H]1CC[C@@H]1C2CC[C@]2(C)[C@@H](C3=CC(=O)OC3)[C@@H](O)C[C@]12O` (stereo not given in full), for which the inhibition was 53.2% (active).

As to `Cc1nn(-c2ccccc2)c(C)c1NC(=O)COC(=O)Cc1ccccc1`, the inhibition is 5.1% (inactive).

In the case of `CCOC(=O)CC1=C(C(=O)OCC)C2(C(=O)N1)C(C(=O)OC)=C(N)Oc1ccccc12` (stereo not given), the inhibition was -14% (inactive).

Turning to `CCOC(=O)C1(Cc2ccc(Cl)cc2)CCN(C(C)CCn2cccn2)CC1` (stereo not given), the inhibition is 29.4% (inactive).

On to `Cc1ccc(-c2nn(CCC#N)cc2C(=O)O)cc1C`, for which the inhibition was 13.3% (inactive).

In the case of `CCC1(C)CC(CCNCc2ccc(N(C)C)cc2)(c2ccc(F)cc2)CCO1` (stereo not given), the inhibition is 22.8% (inactive).

Take `O=c1[nH]c2ccccc2n1C1CCN(C(c2ccccc2)c2nnnn2Cc2ccccc2)CC1` (stereo not given): the inhibition is 85.1% (active).

`COc1cccc(C(c2nnnn2-c2ccc3c(c2)OCCO3)N2CCC3(CC2)C(=O)NCN3c2ccccc2)c1OC` (stereo not given): the inhibition is -0.8% (inactive).

Turning to `CN(C)CCCN=Cc1c(O)n(Cc2ccco2)c(=O)[nH]c1=O`, the inhibition is 13.6% (inactive).

With `CC1(C)C(c2ccccc2)=NC(c2cccnc2)=[N+]1[O-]`, the inhibition is 7.5% (inactive).

On to `CC1=C(C(=O)Nc2ccccc2)SCCO1`, for which the inhibition is -0.6% (inactive).

As to `COC(=O)C1=C(c2ccccc2OCc2ccccc2)C[C@@H]2CC[C@H]1N2C(=O)NCc1ccc(OC)cc1`, the inhibition was -7.5% (inactive).

On to `CN(C)S(=O)(=O)c1cc(C(=O)N2CCC(C(=O)O)(c3ccccc3)CC2)ccc1Cl`, for which the inhibition was 7.2% (inactive).

For the molecule `CC[N+](CC)(CC)CCCCCCCCCC[N+](CC)(CC)CC`, the inhibition is 9.5% (inactive).

Consider `CCOC(=O)c1cccc(C2=C(CNC(=O)c3ccncc3)[C@H]3CC[C@@H](C2)N3Cc2ccccc2)c1`, for which the inhibition was 2.6% (inactive).

For the molecule `O=C(CCN1CCCCC1)NCC(=O)Nc1ccc(Br)cc1C(=O)c1ccccc1`, the inhibition is -1.9% (inactive).

In the case of `CC(=CCOc1ccc2ccc(=O)oc2c1)C1=CC(=O)C(C)(C)O1`, the inhibition is 75.5% (active).

Take `CN1CCc2cc3c(cc2[C@H]1[C@@H]1OC(=O)c2c1ccc1c2OCO1)OCO3`: the inhibition is 15.1% (inactive).
